For orientation: inhibition means the change of the read-out against control, counted positive when it falls.

The campaign covered roughly 360,000 compounds. About 3,600 (1%) were called active.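 The calls were made as follows: active = compounds whose plate-normalised and pattern-corrected inhibition of the luciferase reporter signal at the single screening dose is 50% or more; inactive = the rest.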 What follows is part of a selection rich in actives, with near analogues and random picks from the rest.

A short description of the assay: TROY pathway blockers in reporter cells – Q293 LMP1-TROYcd cells, NF-kB luciferase, uHTS, primary screen (AID 1347056). The following applies: 4 h, at 10 µM, hits give high values.
As for `O=C(Cc1ccccc1F)NC1CCSc2ccccc21` (configuration not stated), the inhibition was 6.21% (inactive).
Take `Cc1ccccc1OCC(=O)Nc1ccc(N2CCN(C(=O)C(C)C)CC2)c(Cl)c1`: the inhibition is 52.5% (active).
Consider `CC(OC(=O)CNC(=O)c1ccc(Cl)c([N+](=O)[O-])c1)C(=O)NCc1ccco1` (configuration not stated), for which the inhibition was -1.1% (inactive).
Consider `Cc1noc(C)c1COc1cccc(C(=O)Nc2cccnc2)c1`, for which the inhibition was 11.8% (inactive).
For `CCOC(=O)N1CCN(C(=O)c2ccc3c(=O)n(CCc4ccc(OC)c(OC)c4)c(=O)[nH]c3c2)CC1`, the inhibition was 1.87% (inactive).
For the compound `N#Cc1c(-c2cccs2)nc(SCC(=O)c2ccc(Br)cc2)[nH]c1=O`, the inhibition is 18.2% (inactive).
Turning to `CN(C)S(=O)(=O)c1ccc(Oc2ccc(S(=O)(=O)N(C)C)cc2)cc1`, the inhibition is -1.31% (inactive).
On to `Cc1cc(CNC(=O)C2CCC(=O)N(CCc3ccc(Cl)cc3)C2)no1` (configuration not stated), for which the inhibition is -13% (inactive).
In the case of `Clc1ccccc1Nc1nc(NCc2cccs2)nc2ccsc12`, the inhibition was 6.87% (inactive).
For `O=C(Nc1cccc(S(=O)(=O)Nc2ccc(Cl)cc2)c1)c1ccc2c(c1)OCCO2`, the inhibition was 56.2% (active).
To `O=C1CCCN1C(=O)COc1ccc([N+](=O)[O-])cc1` belongs 9.48% (inactive); to `Cn1cnc2c1c(=O)n(Cc1ccccc1C#N)c(=O)n2C`, 2.82% (inactive).
On to `Cc1ccccc1-n1nc(C)c2c1N=C1C(Cl)=CC(Cl)=CN1C2c1ccc(C(=O)O)cc1` (configuration not stated), for which the inhibition is 1.29% (inactive).
With `COc1ccc(-c2nc3ccc(Br)cn3c2Cc2ccc(C)cc2)cc1OC`, the inhibition was -36.6% (inactive).
For the compound `Cc1ccc(-c2nc3ccc(Br)cn3c2Cc2ccccc2C(F)(F)F)cc1`, the inhibition was -33.5% (inactive).
With `O=C(CN1CCOCC1)Nc1ccc(NC(=O)CN2CCOCC2)c(Cl)c1`, the inhibition was -4.68% (inactive).
Consider `COc1cc(/C=C(/NC(=O)c2ccc(Cl)cc2Cl)C(=O)O)cc(OC)c1OC`, for which the inhibition is 18.8% (inactive).
`O=C1c2ccccc2C(Nc2ccc3c(c2)OCCO3)N1Cc1ccco1` (configuration not stated): the inhibition is 62% (active).
`Cc1cc(NS(=O)(=O)c2ccc(NC(=O)c3cccnc3)cc2)nc(C)n1`: the inhibition is 9.3% (inactive).
Turning to `CNc1cc(-c2c(OC)cccc2OC)ncn1`, the inhibition was -15.5% (inactive).
Turning to `Cc1cc(C(=O)COc2ccccc2Cl)c(C)n1C1CC1`, the inhibition was -42.6% (inactive).
To `Cc1ccc(NS(=O)(=O)c2ccc(-c3ccc(=O)[nH]n3)o2)c(C)c1` belongs -3.14% (inactive); to `N#Cc1cccc(NC(=O)COC(=O)c2ccccc2C(=O)c2ccc(Cl)c([N+](=O)[O-])c2)c1`, 66.1% (active).
`COC(=O)c1cc2c(ccn2C)n1C`: the inhibition was 0.05% (inactive).
To `C/C(CC(=O)N1CCN(C=O)CC1)=N\NC(=O)c1ccc(Br)cc1` belongs -8.44% (inactive); to `COc1ccc(/C(C)=N/N2CCOCC2)c(O)c1`, 6.68% (inactive); to `CC(C)(C)C(=O)Nc1ccc(C(=O)N/N=C/c2ccccc2OC(=O)c2ccc(Cl)cc2Cl)cc1`, -17% (inactive).
`CC1CN(C(=O)c2ccccc2NS(=O)(=O)c2cccc([N+](=O)[O-])c2)CC(C)O1` (configuration not stated): the inhibition was 8.71% (inactive).
On to `COCCCn1c(-c2cccs2)nc2nc3ccccc3nc21`, for which the inhibition is 1.22% (inactive).
To `COc1ccc(C2=NO[C@@H]3C(=O)N(Cc4ccccc4)C(=O)[C@H]23)cc1OC` belongs -14.4% (inactive).
Then `CC1COc2ccccc2N1C(=O)c1cccnc1Cl` (configuration not stated), with 8% (inactive); and `CC1CCN(c2ccc3c(c2)S(=O)(=O)c2cc(C(=O)O)ccc2C3=O)CC1`, with -46.1% (inactive); and `CCS(=O)(=O)N1Cc2ccccc2CC1C(=O)Nc1nc2ccc(F)cc2s1` (configuration not stated), with 42.9% (inactive).
`Cc1nn(C(C)(C)C)c(OC(=O)CC(C)C)c1S(=O)(=O)c1ccccc1`: the inhibition was 12.4% (inactive).
Turning to `CCN1C(=O)[C@@H]2[C@@H]3CN(S(=O)(=O)c4ccccc4C)[C@@H](c4ccc(Cl)cc4)[C@@H]3C(=O)C[C@@H]2C1=O`, the inhibition is 14.4% (inactive).
Consider `CN1CCN(S(=O)(=O)c2cccc(C(=O)Nc3cccc(S(N)(=O)=O)c3)c2)CC1`, for which the inhibition is 14.3% (inactive).
With `CCCNC(=O)C(=O)Nc1cc2c3c(c1)CCC(=O)N3CCC2`, the inhibition was -5.66% (inactive).
Then `c1ccc(CSc2ncnc3c2sc2nc(N4CCOCC4)c4c(c23)CCCC4)cc1`, with 60.3% (active).
For the compound `CCc1nc2ccc(C(=O)N3CCN(S(=O)(=O)CC)CC3)cn2c1N(C=O)CCC(C)C`, the inhibition was 0.5% (inactive).
With `O=C(NCC(=O)N1CCN(c2ccccc2F)CC1)c1cccs1`, the inhibition was -32.6% (inactive).
For `COC(=O)C1=C(N)Oc2cc(C)oc(=O)c2C1c1cccnc1` (configuration not stated), the inhibition is -1.83% (inactive).
Then `COCCCNC(=O)CNC(=S)N(Cc1cc(OC)c(OC)c(OC)c1)C1CCCC1`, with 10.9% (inactive); and `Cc1cc(Cl)c(S(=O)(=O)Nc2ccc3c(c2)OCCO3)cc1OCC(N)=O`, with 77.5% (active); and `O=C(Cn1[nH]c(=O)c2ccccc2c1=O)Nc1cccc(-c2nnc3n2CCCCC3)c1`, with 18.8% (inactive).
Then `FC(F)(F)Oc1ccccc1C(c1nnnn1C1CCCCC1)N1CCN(C/C=C/c2ccccc2)CC1` (configuration not stated), with 5.81% (inactive); and `Cc1ccc(N2CCN(c3ccc([N+](=O)[O-])cn3)CC2)c(C)c1`, with 5.6% (inactive).
To `CC(C)(C)c1ccc(Oc2ccc(N)cc2)cc1` belongs 86.2% (active); to `CC(C)C[C@H]1CNC(=O)C(=O)N1C[C@H]1CCCN1C[C@H](Cc1ccc(O)cc1)N1C[C@H](CC(C)C)N(CC2CCCCCC2)C(=O)C1=O`, -20.6% (inactive).
For the compound `O=S(=O)(c1ccc(Br)cc1)N1CCC(c2nc3ccccc3[nH]2)CC1`, the inhibition was 2% (inactive).
To `COc1ccc(S(=O)(=O)N2C[C@H]3CON(C)[C@H]3C[C@H]2c2cccc(Br)c2)cc1` belongs 0.2% (inactive); to `Cc1ccc(CNC(=O)C2(C(F)(F)F)C/C(=C\Cc3ccccc3)CCCO2)o1` (configuration not stated), 6.34% (inactive).
On to `Clc1ccc(Cn2ncc3c(NCc4cccnc4)ncnc32)cc1`, for which the inhibition was 58.7% (active).
On to `CC(C)CCC(C)NC(=O)c1ccc2nccnc2c1` (configuration not stated), for which the inhibition was -39.8% (inactive).
Turning to `COc1cccc(NC(=O)N(C)C[C@@H]2Oc3ncc(Br)cc3C(=O)N([C@@H](C)CO)C[C@H]2C)c1`, the inhibition was -0.54% (inactive).
Regarding `Cc1cccc2nc(CSc3nc4[nH]ncc4c(=O)n3-c3cccc(Cl)c3)cc(=O)n12`, the inhibition is 35.3% (inactive).
Regarding `N/C(=N\OC(=O)Cc1ccc([N+](=O)[O-])cc1)c1ccccn1`, the inhibition was 71.7% (active).
As for `CCOC(=O)C(=Cc1ccccc1OC)C(=O)OCC`, the inhibition is 36.4% (inactive).
Turning to `Cc1cccnc1C(NC(=O)C1CCN(Cc2ccc(Cl)c(Cl)c2)CC1)c1ccc(Cl)cc1` (configuration not stated), the inhibition is 4.08% (inactive).
For `O=C(/C=C/NCc1ccc(F)cc1)c1ccccc1`, the inhibition is -45.6% (inactive).
Then `COc1ccc(CCNc2cc(N3CCN(C(=O)c4ccccc4OC)CC3)ccc2[N+](=O)[O-])cc1OC`, with 64% (active).
Consider `S=C(NCCCc1cnc[nH]1)NCCCN(Cc1ccc(Cl)c(Cl)c1)c1ccc(Br)cn1`, for which the inhibition is 8.84% (inactive).
To `CC(OC(=O)c1ccccc1NCCO)C(=O)Nc1ccnn1C(C)C` (configuration not stated) belongs 4.88% (inactive).
For the compound `Cc1ccc(CSc2nc3[nH]ncc3c(=O)[nH]2)cc1`, the inhibition is -16.1% (inactive).
For the compound `COc1ccc(OC)c(C(=O)NC2CCCc3c2cnn3-c2cc(C)cc(C)c2)c1` (configuration not stated), the inhibition was -13.7% (inactive).
`O=C(Nc1ccccc1)Nc1nnc(COc2ccccc2F)s1`: the inhibition is 53.5% (active).
On to `N#Cc1cccc(NC(=O)c2cc(C3CCCCN3C(=O)CCc3ccccc3)on2)c1` (configuration not stated), for which the inhibition is 19.9% (inactive).
In the case of `Cc1cccc(NC(=O)Cn2cc(C(=O)c3ccco3)c3ccccc32)c1`, the inhibition is 8.41% (inactive).
Then `Cc1noc(C)c1C(=O)NC(C)c1ccc2c(c1)OCO2` (configuration not stated), with 1.6% (inactive); and `CCCC(C(=O)NC1CCCC1)N(C(=O)Cn1nnc(-c2ccc(C)o2)n1)c1cccc(O)c1` (configuration not stated), with -5.35% (inactive); and `Cc1ccc2c(c1)N(CC(=O)N(Cc1ccccn1)Cc1ccco1)C(=O)C(C(C)C)O2` (configuration not stated), with 4.87% (inactive).
Consider `COc1ccccc1C1C(C#N)=C(N)Oc2c1c(-c1ccccc1)nn2-c1ccccc1` (configuration not stated), for which the inhibition is 62% (active).
For `CC1Cc2ccccc2N1S(=O)(=O)c1c(N)n(C)c(=O)n(C)c1=O` (configuration not stated), the inhibition is 0.15% (inactive).
Turning to `O=C(NCc1cccs1)c1cc(-c2ccccn2)nc2ccc(Br)cc12`, the inhibition was -12.5% (inactive).
With `NC(=O)NC(=O)C(OC(=O)CCNS(=O)(=O)c1ccccc1)c1ccccc1` (configuration not stated), the inhibition is 1.93% (inactive).
Regarding `CC(Oc1ccc(Br)cc1)C(=O)NCC(c1ccco1)N1CCCCC1` (configuration not stated), the inhibition was 7.2% (inactive).
In the case of `COC(=O)CNc1nc(Cl)nc(N2CCC(C)CC2)n1`, the inhibition was 6.46% (inactive).
To `Cc1cccc(-n2ncc(Cl)c(Cl)c2=O)c1` belongs 72.5% (active); to `COc1ccc(CNC(=O)CN(Cc2ccc(Cl)cc2)S(C)(=O)=O)cc1`, 6.51% (inactive); to `COc1cccc2cc(C(=O)N(C)C)c(=O)oc12`, 11% (inactive).
Turning to `CC(C)(C)c1nc2ccccc2c(=O)n1N1C(=O)c2ccccc2C1=O`, the inhibition was 12.4% (inactive).
As to `O=C(O)CSCC(=O)Nc1ccc(C(F)(F)F)cc1`, the inhibition is 5.82% (inactive).
To `C=CCC1(CC=C)CCCN1C(=O)CC1C(=O)NCCN1Cc1ccccc1OC` (configuration not stated) belongs -17.8% (inactive); to `Cc1ccc(NC(=S)N(CCCN2CCCC2)Cc2cccn2Cc2ccc(Cl)cc2)cc1`, -45.1% (inactive).
For `CC1CN(C(=S)SCC(=O)c2ccccc2)CC(C)O1` (configuration not stated), the inhibition was -38.2% (inactive).
To `CSc1ncccc1C(=O)Nc1ccc2c(c1)OCO2` belongs -13.6% (inactive); to `CCCCc1c(-c2ccc(Cl)cc2)ncn1CCc1ccccc1OC`, 38.5% (inactive); to `CC[C@H]1CN2CCc3cc(OC)c(OC)cc3[C@@H]2C[C@@H]1C[C@H]1NCCc2cc(OC)c(OC)cc21`, 86% (active).
Take `COc1ccc(S(=O)(=O)N2CCN(C)CC2)c(C)c1`: the inhibition was -7.28% (inactive).
Turning to `NC1=NC(=O)S/C1=C\c1ccc(O)cc1`, the inhibition was -17.8% (inactive).
Consider `CC(C)Cn1c(N)c(C(=O)NCc2cccs2)c2nc3ccccc3nc21`, for which the inhibition is 51.3% (active).
For the compound `COc1ccccc1C(=O)NC(=S)Nc1ccccc1N1CCCCC1`, the inhibition is 50.5% (active).
As to `O=C(Nc1cccnc1)c1noc2c1CCCCC2`, the inhibition is 64.2% (active).

Source of the values: PubChem BioAssay AID1347056 (Sanford-Burnham Center for Chemical Genomics, 2019).
